# Screens: PubChem BioAssay, National Center for Advancing Translational Sciences (NCATS)
# This is one part of a sample in which hits are shown more often than they occur.
# AmpC detergent – inhibitors of E. coli AmpC beta-lactamase with detergent. AmpC hydrolysis of nitrocefin, absorbance 480 nm, 0.01% Triton. AID 485294. P00811. 370,000 compounds, 0.041% hits. Potency, µM (series often up to 114 µM), usual class: inhibitors; note: nearly all actives have a fitted effect of over 25% in size
# Target sequence (P00811 whole entry, looked up): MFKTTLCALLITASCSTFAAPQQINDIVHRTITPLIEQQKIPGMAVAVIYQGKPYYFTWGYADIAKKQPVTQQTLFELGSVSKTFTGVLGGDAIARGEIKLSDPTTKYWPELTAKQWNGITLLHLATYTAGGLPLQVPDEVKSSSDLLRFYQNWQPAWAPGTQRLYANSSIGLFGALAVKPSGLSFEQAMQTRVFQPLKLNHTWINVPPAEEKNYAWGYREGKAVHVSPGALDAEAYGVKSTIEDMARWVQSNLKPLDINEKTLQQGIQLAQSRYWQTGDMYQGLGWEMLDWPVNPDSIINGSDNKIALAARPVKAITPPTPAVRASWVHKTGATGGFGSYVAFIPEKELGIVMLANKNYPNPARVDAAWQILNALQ
#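 20 mM phosphate pH 7.0 + 0.01% (detergent screen) or 0.0001% Triton X-100; 5.3 nM AmpC reagent; cpd preinc 15 min RT; nitrocefin (800 uM stock) to start; A480 q20 s × 4 min; Activity was normalised to no-enzyme and no-compound control wells.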
# AMA1 RON2 block – disrupts binding of P. falciparum AMA1 to RON2; AlphaScreen AMA1-biotinylated RON2 peptide binding; Potency, µM (titrated, usually from 58.2 µM), usual class: inhibitors; 360,000 compounds, 0.2% hits; note: nearly all actives have a fitted effect of over 45% in size
#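 AMA1 (3D7) with his tag at 25 nM final met compounds first, then biotinylated RON2 peptide at 25 nM; detection used donor plus acceptor beads, 10 µg/mL apiece, read by AlphaScreen after 30 min at room temperature.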
# Shiga inhibitor – inhibitors of Shiga toxin in Vero cells. Vero cells, Shiga toxin protein synthesis inhibition reporter. 290,000 compounds, 9.2% hits. AID 2315. inhibition, % at 38.7 µM; in the data active = inhibition mostly above about 28%, no sharp cut-off; inactive = mostly below about 43%
# AmpC inh no detg – inhibitors of E. coli AmpC beta-lactamase without detergent | AmpC nitrocefin hydrolysis, absorbance 480 nm, 0.0001% Triton | Potency, µM (titrated, usually from 57.1 µM), usual class: inhibitors | 330,000 compounds, 0.52% hits | AID 485341; note: nearly all actives have a fitted effect of over 20% in size
#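 20 mM phosphate pH 7.0 + 0.01% (detergent screen) or 0.0001% Triton X-100; 5.3 nM AmpC reagent; cpd preinc 15 min RT; nitrocefin (800 uM stock) to start; A480 q20 s × 4 min; Activity was normalised to no-enzyme and no-compound control wells.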
# Cycloheximide cs – counter-screen hit for Shiga toxin inhibitors, cycloheximide | cell reporter, cycloheximide protein synthesis inhibition counterscreen | 300,000 compounds, 12% hits | AID 2314 | max response, %; in the data active = max response mostly above about 13%, no sharp cut-off; inactive = mostly below about 14%; note: read at 38.3 µM for the half of the compounds with a filed dose
# SARS PLpro yeast – SARS-CoV PLP inhibition in yeast. 330,000 compounds, 0.19% hits. S. cerevisiae expressing SARS-CoV PLpro, growth rescue. Potency, µM (series often up to 32.9 µM), most hits filed as activators; calls by dose curve; note: nearly all actives have a fitted effect of over 55% in size
# Hits are given with their value; n = inactive; u = inconclusive; x = no result shown; [ ] = remark or other dose. Unless noted, calls come from the whole dose curve; as a rule, active = well fitted curve in the direction sought with a large enough effect; inconclusive = small, poorly fitted or top-dose-only effect, or another doubt; inactive = no such curve, though single readings can be large; an effect the other way counts as inactive or inconclusive.
SMILES,AmpC detergent,AMA1 RON2 block,Shiga inhibitor,AmpC inh no detg,Cycloheximide cs,SARS PLpro yeast
COc1ccc(CCNC(=O)CCn2c(=O)c3ccccc3n(CC(=O)Nc3ccc(C)cc3C)c2=O)cc1OC,n,x,x,x,x,x
O=C(Cc1cccs1)N[C@@H]1c2ccccc2CC[C@@H]1OCc1ccccc1,x,n,x,n,x,n
COc1ccc(NC(=O)N2CCCC(c3nc(-c4ccc(OC)cc4)no3)C2)cc1 (centres undefined),n,n,n,n,40,n
Cc1cccc(C)c1NC(=O)C(c1ccccc1F)n1c(=O)c(-c2ccco2)nc2ccccc21 (centres undefined),x,n,x,x,x,x
CCCCN1C=C(C(C)=O)C(=O)CC1,x,n,x,x,x,x
Cc1ccc(NC(=S)NC2CCN(Cc3ccccc3)CC2)cc1C,n,n,n,n,n,n
O=C(NCc1cccnc1)c1ccc(COc2ccccc2Cl)o1,n,n,n,n,n,n
O=C(OCC(=O)c1cccs1)c1ccc(NC(=O)c2ccco2)cc1,n,n,n,n,59.1,n
c1ccc2oc(-c3csc(NCC4CCCO4)n3)cc2c1 (centres undefined),u,n,74,n[11.4 µM],30,n
CCN1CCN(c2oc(/C=C/c3ccccc3)nc2C#N)CC1,n,n,n,n,42,n
CC(=O)Nc1ccc(NC(=O)c2cc(=O)c3ccccc3o2)cc1,u,n,n,n,n,n
CC(C)(C)/C(O)=C/c1nc2ccccc2oc1=O,n,n,n,n,n,n
COc1ccc(N2C(=O)CC(N3CCN(c4ccc(Cl)cc4)CC3)C2=O)cc1 (centres undefined),n,n,x,n,n,n
CC(C)(C)OC(=O)N/N=C/c1ccc(Br)cc1,n,n,105,n,40,n
CN1CCN(C(=O)CNC(=O)c2cccs2)CC1,x,n,x,n,x,n
Cc1cc(C)c(C#N)c(SCc2nc3ccccc3[nH]2)n1,n,n,94,n,36,n
CCc1ccccc1N(C(=O)c1snc(C(N)=O)c1N)C(C(=O)NCC1CCCO1)c1ccc(N(C)C)cc1 (centres undefined),u,n,n,n,n,n
Cc1noc(NS(=O)(=O)c2ccc(N/C=C\C(=O)c3cccc4ccccc34)cc2)c1C,n,n,n,n,n,n
O=C(Nc1ccccc1[N+](=O)[O-])c1cncc(Br)c1,n,n,n,n,27.6,n
CCn1nnc(NC(=O)c2cccnc2)n1,n,n,n,n,n,n
C[C@H](NC(=O)c1cc2cc(Cl)ccc2n1C)C(=O)N[C@@H](Cc1ccccc1)C(=O)O,n,n,n,n,n,n
O=C(NC(=S)Nc1ccc(O)cc1)C1CCCC1,n,n,x,n,x,n
CCCc1cc(=O)[nH]c(SCC(=O)Nc2nc(-c3ccccc3)cs2)n1,n,n,n,13µM,n,n
COc1ccc(O)c(C(=O)c2cc(C#N)c(=O)n(-c3ccc(Cl)cc3)c2)c1,n,n,n,n,n,n
O=[N+]([O-])c1ccc(Cl)c(/C=N/N2CCN(Cc3ccc(Cl)cc3)CC2)c1,n,n,n,n,n,n
SMILES,AmpC detergent,AMA1 RON2 block,Shiga inhibitor,AmpC inh no detg,Cycloheximide cs,SARS PLpro yeast
O=C(c1ccccc1)c1coc2c1C(=O)c1ccccc1C2=O,n,n,94.3,n,32.8,n
Cc1nc2ccccn2c1C(=O)N/N=C/c1ccccc1,n,n,n,n,20,n
FC(F)(F)c1ccc(-c2csc(-c3ccno3)n2)cc1,n,n,84,n,39,n
CCOc1ccc(NC(=O)CN(C)C(=O)c2cccnc2Sc2ccc(Cl)cc2)cc1OCC,n,n,x,n,x,n
CNc1ccccc1C(C)(C)c1cn(-c2ccc([N+](=O)[O-])cc2)nn1,n,n,n,n,n,n
COc1ccc(/C=N/N2CCN(c3ccccc3OC)CC2)cc1Br,n,n,x,n,30,n
COc1ccccc1-c1csc(Cc2nnc3n2CCCCC3)n1,n,n,153,n,46,n
O=C(c1ccco1)N1CCN(Cc2c(Cl)cccc2Cl)CC1,n,n,n,n,21,n
COCCNC(=O)[C@@]1(Cc2ccccc2)C=C[C@@H](C)N1C(C)=O,u,n,45,n,38,n
CCOC(=O)c1nn(-c2ccc(Cl)cc2)cc1O,n,n,101,n,56,n
CCCCCc1cc(=O)oc2c(C(CCN3CCN(c4ccccc4)CC3)c3ccc(N(C)C)cc3)c(OC)cc(OC)c12 (centres undefined),n,11µM,n,n,n,n
COc1cc(/C=N/NC(=O)c2cccnc2)ccc1OC(=O)c1ccc2c(c1)OCO2,n,n,n,n,n,n
Cc1nnc(Sc2nc3ccccc3o2)c2ccccc12,n,n,n,n,26,n
COc1ccc(C(=O)CSc2nc(C)cc(=O)[nH]2)cc1,n,n,n,n,n,n
